This is an account of results in PubChem BioAssay (NCATS).

Test [1] can be described thus: qHTS profiling of the MIPE4 collection as inhibitors of Plasmodium falciparum (3D7) proliferation (AID 743344).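 Note: scaled between DMSO vehicle wells and 0.29 µM artemisinin as full inhibition.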 Particulars: P. falciparum 3D7 in erythrocytes, SYBR Green DNA fluorescence, 72 h; at 28.5 µM unless noted. The procedure, abridged: (§1)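 Erythrocytes infected with P. falciparum (0.3% parasitemia, 2.5% hematocrit) incubated with compounds 72 h at 37 C, 5% CO2. Lysis with saponin/Triton buffer containing SYBR Green I, overnight at room temperature in the dark; DNA fluorescence (485/535 nm) normalised to 0.29 uM artemisinin and DMSO.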

Test [2] can be described thus: qHTS profiling of the MIPE4 collection as inhibitors of Plasmodium falciparum (DD2) proliferation (AID 743345). Particulars: P. falciparum Dd2 in erythrocytes, SYBR Green DNA, 72 h; at 28.5 µM unless noted. In short, it runs like this:
as §1

Test [3] is described as follows: qHTS profiling of the MIPE4 collection as inhibitors of Plasmodium falciparum (DD2) proliferation (Rep 2) (AID 743346). Conditions: P. falciparum Dd2 in erythrocytes, SYBR Green DNA, 72 h; at 28.5 µM unless noted. The procedure, abridged: as §1
Test [4] in a line: qHTS profiling of the MIPE4 collection as inhibitors of Plasmodium falciparum (HB3) proliferation (AID 743347).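 Note: plate controls were DMSO vehicle wells for no effect and artemisinin wells for full effect.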 Conditions: P. falciparum HB3 in erythrocytes, SYBR Green DNA, 72 h; at 28.5 µM unless noted. In short, it runs like this:
as §1

Test [5] can be described thus: High-throughput drug toxicity screening in the BPDCN cell line Gen2.2 (AID 1224824). Conditions: Gen2.2 BPDCN cells; at 45.8 µM (top of the series) unless noted. In short, it runs like this:
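Seed 500 exponentially growing Gen2.2 cells/well; add compounds by pin tool; incubate 48 h, 37 °C, 5% CO2; add CellTiter-Glo, 15 min RT; read luminescence. % activity vs DMSO (100%) and bortezomib (0%).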

A short description of test [6]: High-throughput drug toxicity screening in the BPDCN cell line Cal-1 (AID 1224825). Particulars: Cal-1 BPDCN cell viability, qHTS; at 45.8 µM (top of the series) unless noted. In short, it runs like this: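 Cal-1 cells, 500 per well in phenol-red-free RPMI with 10% FBS, exposed to compounds for 48 hours at 37C, 5% CO2. Viability read by CellTiter-Glo luminescence; percent activity normalized to DMSO (100%) and 9.2 uM bortezomib final (0%).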

Test [7] is described as follows: qHTS assay for measurement of the activity of small molecule inhibitors on Zika virus induced Caspase-3 activity in human iPSC derived neural progenitor cells (hNPCs) (AID 1224857; active = well fitted curve in the direction sought with a large enough effect; an effect the other way counts as inactive or inconclusive; note: nearly all actives have a fitted effect of over 65% in size; note: potency is the fitted concentration of half-maximal effect). The procedure, abridged:
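Caspase-3/7 induction by a 6-hour ZIKV infection was quantified with a luminescent Caspase-Glo 3/7 reagent incubated 30 minutes at room temperature. Compounds were preincubated with hNPCs for 1 hour; inhibition was calculated against uninfected and infected control wells.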

A short description of test [8]: qHTS assay for measurement of the activity of small molecule inhibitors on Zika virus induced Caspase-3 activity in human astrocytoma cells (AID 1224859; active = well fitted curve in the direction sought with a large enough effect; an effect the other way counts as inactive or inconclusive;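 note: plate controls were ZIKV-infected untreated cells for no effect and uninfected cells for full effect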). In short, it runs like this:
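In SNB-19 cells plated at 250 cells/well and grown 16-20 h, compounds were applied 1 h before ZIKV (2 FFU/cell). Six hours later caspase-3/7 luminescence was recorded.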

The nature of test [9]: qHTS Screen of the MIPE 4.0 Collection Against Ewings Sarcoma (RDES) (AID 1259252; active = well fitted curve in the direction sought with a large enough effect; an effect the other way counts as inactive or inconclusive; note: nearly all actives have a fitted effect of over 35% in size; note: potency is the fitted concentration of half-maximal effect). In short, it runs like this:
(§2)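 Viability screen: 48 h incubation at 37C, 95% humidity, 5% CO2 with serially titrated compound, followed by CellTiter-Glo readout.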

The nature of test [10]: qHTS Screen of the MIPE 4.0 Collection Against Ewings Sarcoma (TC71) (AID 1259253; active = well fitted curve in the direction sought with a large enough effect; an effect the other way counts as inactive or inconclusive; note: nearly all actives have a fitted effect of over 40% in size; note: potency is the fitted concentration of half-maximal effect). The procedure, abridged: as §2
Test [11] can be described thus: qHTS Screen of the MIPE 4.0 Collection Against Ewings Sarcoma (EW8) (AID 1259255; active = well fitted curve in the direction sought with a large enough effect; an effect the other way counts as inactive or inconclusive; note: nearly all actives have a fitted effect of over 35% in size; note: potency is the fitted concentration of half-maximal effect;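 for viability: 100% = DMSO-treated cells and 0% = medium-only wells without cells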). In short, it runs like this:
as §2

The nature of test [12]: qHTS profiling for inhibitors of Plasmodium falciparum (HB3) proliferation (AID 743324; active = well fitted curve in the direction sought with a large enough effect; an effect the other way counts as inactive or inconclusive;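 note: 100% = DMSO vehicle wells and 0% = artemisinin-treated control wells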). Particulars: Plasmodium falciparum HB3 blood-stage proliferation; at 28.7 µM (top of the series) unless noted. In short, it runs like this:
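P. falciparum HB3 grown in erythrocytes (0.3% parasitemia, 2.5% hematocrit final) with compound for 72 h at 37 C, 5% CO2. Parasite DNA detected by SYBR Green after saponin/triton lysis overnight; normalized to 0.29 uM artemisinin and DMSO.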

The nature of test [13]: qHTS Screen of the MIPE 4.0 Collection Against Ewings Sarcoma (TC32) (AID 1259256; active = well fitted curve in the direction sought with a large enough effect; an effect the other way counts as inactive or inconclusive; note: nearly all actives have a fitted effect of over 45% in size; note: potency is the fitted concentration of half-maximal effect). In short, it runs like this: as §2
Test [14] can be described thus: Identifying Small Molecule Inhibitors of Pancreatic Cancer Stem Cells (SN12C, Adherent) (AID 1259358; active = well fitted curve in the direction sought with a large enough effect; an effect the other way counts as inactive or inconclusive;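 note: cell survival measured after 48 h of compound exposure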). In short, it runs like this:
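Monolayer and spheroid cultures are compared. Spheroids form over 14 days in stem cell medium on hydrogel-coated low-attachment plates, then are exposed to compound for 48 h before CellTiter-Glo luminescence.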

The structures appear in SMILES notation. Records with an inconclusive call do not appear. Active and inactive are the calls of the source. Unless noted, the rule behind the calls is not given here.

Consider `Cc1ccc2c(c1)c1c(n2CCc2ccc(C)nc2)CCN(C)C1`, for which, in [1], the parasite growth, % of DMSO control turned out to be 113%. Further, the parasite growth remaining, % of DMSO control (lower = more inhibition) in test [2] stood at 55.3%. Moreover, in [3], the parasite growth, % of control (lower = inhibition) worked out at 49.2%. The molecule further registered a growth, % of control in test [4] of 135%. Besides, the cell viability, % of control (lower = more cytotoxic) in [5] was found to be 163%. Besides, the viability (% of control) in [6] stood at 90.5%. Besides, the Potency entry in test [7], in test [8] and in test [9] was “inactive” in each case.
In test [1], `Nc1ccn([C@@H]2O[C@H](CO)[C@@H](O)[C@H]2O)c(=O)n1` registered a parasite growth, % of DMSO control of 89.8%. In addition, the parasite growth remaining, % of DMSO control (lower = more inhibition) in test [2] is 97.8%. Besides, the parasite growth, % of control (lower = inhibition) in test [3] was determined as 117%. Moreover, in [4], the growth, % of control was determined as 108%. Besides, the cell viability, % of control (lower = more cytotoxic) in test [5] was determined as 86.2%. Also, the viability (% of control) in test [6] amounted to 11.3%. Moreover, the Potency result in [7] and in test [8] was “inactive” each time. In addition, the Potency in test [10] was 0.0332 µM (active); in test [11] it was 0.0935 µM (active).
Take `NCc1c[nH]c(=S)n1[C@H]1CCc2c(F)cc(F)cc2C1`: the parasite growth, % of DMSO control in test [1] was found to be 15.7%. Besides, the parasite growth remaining, % of DMSO control (lower = more inhibition) in test [2] worked out at 12.9%. Besides, the parasite growth, % of control (lower = inhibition) in [3] was determined as 13.8%. For the same molecule, in test [5], the cell viability, % of control (lower = more cytotoxic) is 61.4%. For the same molecule, the viability (% of control) in test [6] was 34.2%. For the same molecule, the Potency result in test [7] and in test [8] was “inactive” each time. Moreover, the Potency was 20.9 µM (active) in test [10] and 23.5 µM (active) in test [11].
The molecule `O[C@@H](COc1cccc2ncccc12)CN1CCN(C2c3ccccc3[C@@H]3[C@H](c4ccccc42)C3(F)F)CC1` (stereo partly drawn) returned a parasite growth, % of DMSO control in test [1] of 47.1%. The molecule further returned a parasite growth remaining, % of DMSO control (lower = more inhibition) in [2] of 65.6%. For the same molecule, the parasite growth, % of control (lower = inhibition) in test [3] is 54.1%. The growth, % of control in [4] is 63.5%. In addition, the cell viability, % of control (lower = more cytotoxic) in [5] came out at 4.83%. The viability (% of control) in [6] stood at 6.33%. The Potency in test [7] was 26.4 µM (active); in [9], 20.9 µM (active). Besides, the Potency result in test [8] was “inactive”.
In the case of `Cc1cccc2c1CC[C@H](CN1CCC(c3c(Cl)cccc3Cl)CC1)C[C@@H]2O`, the parasite growth, % of DMSO control in [1] stood at 8.94%. For the same molecule, the parasite growth, % of control (lower = inhibition) in test [3] is 25%. The growth, % of control in [4] is 9.19%. Moreover, the cell viability, % of control (lower = more cytotoxic) in test [5] is 140%. For the same molecule, the viability (% of control) in test [6] turned out to be 43.1%. The Potency entry in test [7] and in test [8] was “inactive” each time. The Potency is 5.9 µM (active) in test [10] and 14.8 µM (active) in test [11].
As for `O=C(O)Cc1cccc(OCCCN(Cc2cccc(C(F)(F)F)c2Cl)CC(c2ccccc2)c2ccccc2)c1`, the remaining proliferation (% of control), lower = more inhibition in test [12] is 5.3%. Moreover, the parasite growth, % of DMSO control in test [1] is 20.8%. In test [2], this molecule yielded a parasite growth remaining, % of DMSO control (lower = more inhibition) of 42.2%. Also, the parasite growth, % of control (lower = inhibition) in [3] came to 18.9%. Also, the growth, % of control in test [4] worked out at 15.4%. In [5], the cell viability, % of control (lower = more cytotoxic) came to 170%. For the same molecule, the viability (% of control) in [6] was 117%. Also, the Potency result in test [7], in test [8] and in test [14] was “inactive” throughout. Also, the Potency in test [10], in test [11] and in [13] was 20.9 µM (active) each time.
As for `CN1CCC[C@H]1CCO[C@](C)(c1ccccc1)c1ccc(Cl)cc1`, the parasite growth, % of DMSO control in test [1] turned out to be 12.4%. Besides, the parasite growth remaining, % of DMSO control (lower = more inhibition) in test [2] was determined as 13.4%. Besides, the parasite growth, % of control (lower = inhibition) in test [3] amounted to 23.9%. This molecule showed a growth, % of control in [4] of 10.3%. Further, the cell viability, % of control (lower = more cytotoxic) in [5] is 77.3%. Moreover, the viability (% of control) in test [6] worked out at 50.8%. Further, the Potency entry in [7] and in test [8] was “inactive” each time. Besides, the Potency in [9] is 20.9 µM (active).
As to `O=C(O)C1=CO[C@@H](O[C@@H]2O[C@H](CO)[C@H](O)[C@H](O)[C@H]2O)[C@@H]2C(CO)=CC[C@H]12`, in test [1], the parasite growth, % of DMSO control was 99.8%. The parasite growth remaining, % of DMSO control (lower = more inhibition) in test [2] is 96.1%. Further, the parasite growth, % of control (lower = inhibition) in [3] was determined as 83.9%. In test [4], this molecule gave a growth, % of control of 103%. For the same molecule, the cell viability, % of control (lower = more cytotoxic) in test [5] was found to be 78.1%. The viability (% of control) in test [6] was found to be 23.1%. Besides, the Potency entry in test [7], in [8], in test [11] and in [13] was “inactive” throughout. In addition, the Potency in [10] is 16.6 µM (active).
With `CON(C)C(=O)N1N=C(c2cc(F)ccc2F)S[C@]1(CCCN)c1ccccc1`, the parasite growth, % of DMSO control in test [1] is 13.1%. Moreover, the parasite growth remaining, % of DMSO control (lower = more inhibition) in test [2] stood at 10.1%. The parasite growth, % of control (lower = inhibition) in test [3] worked out at 18.3%. In test [5], the cell viability, % of control (lower = more cytotoxic) worked out at 16.8%. Besides, the viability (% of control) in test [6] stood at 7.01%. The Potency result in [7], in [8], in test [10] and in test [13] was “inactive” in each case.
